# Source: PubChem BioAssay
# HSF1 inh = HSF1 inhibition. AID 2098. 0.77% of 300,000 active. NIH3T3-HGL HSE-luciferase, MG132-induced, luminescence 8 h; hits give low values. activity change, negative = inhibition, % at 7.5 µM (by protocol);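 active = more than half of replicate wells show activity change below -50%, luminescence cut by over half; inconclusive = some wells, but at most half, below -50%; inactive = no replicate well below -50%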;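 note: luciferase reports HSF-1 transcriptional activity via heat shock element; 0% = median of DMSO wells and -100% = zero luminescence signal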
# HSF1 activator = increases HSF-1 driven luciferase reporter signal. NIH3T3-HGL HSF-1 luciferase reporter, MG132, 8 h; 100% = twice DMSO control signal. activation, % at 9 µM. 1.7% of 300,000 active. AID 504408;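 active = mean replicate activation of at least 50% with a set share of replicates each reaching 50%; inconclusive = only one of those two conditions met; inactive = mean below 50% and too few replicates reaching it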;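 note: 0% = median of the neutral control wells and 100% = twice that signal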
# AHR act = activates the human aryl hydrocarbon receptor; P35869; activation, % at 5 µM; AHR-responsive luciferase reporter cells, luminescence; AID 2796; 2.5% of 320,000 active; in the data active = activation above about 47%;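 note: 0% = vehicle wells and 100% = reference agonist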
# GAA850 FXN act = activators of GAA850 frataxin (FXN) promoter; HEK293 lucGAA850 FXN promoter luciferase reporter, 24 h; percent of 10 µM SAHA response; 0.56% of 360,000 active; AID 540364; activation, % at 6 µM;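 active = activation above the average of all compounds screened plus 3 SD, cutoff fixed separately per campaign, cut at about 7.5% in these data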;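 note: 0% = DMSO wells and 100% = 10 µM SAHA wells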
# Numbers without * were called inactive; ? = inconclusive; nt = no result given. The list is not random: actives were taken first. Their share in the collection is about 4.6%.
SMILES,HSF1 inh,HSF1 activator,AHR act,GAA850 FXN act
C(=N\N=C\c1cccnc1)/c1cccnc1,9,50,17,-2
COc1cccc(/C=N/Nc2snc(SC)c2C#N)c1,nt,nt,49*,2
CSc1cccc(-n2cc(-c3ccc4c(c3)OCO4)[nH]c2=O)c1,12,21,51*,-3
Cc1ccc(C(=O)C2(C)C3c4cc(Br)ccc4OC(=O)C32C(=O)c2ccco2)cc1 (configuration not stated),-6,-5,2,1
Nc1nc(Cl)nc2ccc(Br)cc12,-47,-54,59*,-5
CSCCC(NS(=O)(=O)c1cccs1)C(=O)NCc1ccccc1 (configuration not stated),-52*,-57,1,2
O=C1CC(NNc2nc3ccccc3s2)C(=O)N1c1ccccc1 (configuration not stated),26,43,-4,-3
CCCn1c(=O)c(C(=O)NNC(=O)c2cccc([N+](=O)[O-])c2)c(O)c2ccccc21,-2,-18,0,-1
Cc1n[nH]c(C)c1S(=O)(=O)N(CC(=O)N1CCc2ccccc21)c1ccc(C(C)C)cc1,62,75*,7,2
CC(NC(=O)CCCCCN1C(=O)c2ccccc2C1=O)c1ccc2c(c1)CCCC2 (configuration not stated),15,33,-3,-2
Cc1cc(C)n2nc(C(=O)N/N=C/c3c4ccccc4cc4ccccc34)nc2n1,144,188*,19,1
O=C(CC1NCCc2ccccc21)Nc1ccc(Cl)cc1 (configuration not stated),2,-4,75*,3
O=C(N/N=C\c1cn[nH]c1-c1ccccc1)c1cccnc1,-2,7,72*,0
O/C(=C\c1nc2ccccc2nc1/C=C(\O)c1ccccc1)c1ccccc1,18,34,70*,5
COC(=S)Nc1cccc(C(F)(F)F)c1,-3,-3,1,2
CCc1cc(-c2nc(N)ncc2-c2csc(C)n2)c(O)cc1OC,-4,-7,15,4
CCn1c(NCc2c[nH]c3ccccc23)nc2ccccc21,3,24,48*,1
CCOC(=O)C1=C(Cc2ccc(Cl)cc2)C(=O)c2ccccc2C1=O,nt,nt,86*,-1
CC(C)[C@H](NC(=O)OC(C)(C)C)C(=O)NCC1CCC(C(=O)N[C@@H](Cc2ccccc2)C(=O)O)CC1 (some centres not stated),-59*,-67,0,2
CC1(c2cc(C(F)(F)F)n3nc(C(=O)O)cc3n2)CC1,-3,-9,2,1
CCOc1ccc(-c2c(C(=O)N/N=C/C3CCCCC3)nnn2-c2nonc2N)cc1,3,-3,4,0
Cc1nn2cc(-c3ccccc3)nc2s1,8,35,0,1
COc1ccccc1NC(=O)c1ccc(-c2nn(C)c(=O)c3ccccc23)cc1,-8,12,-9,-1
CCCOc1ccc(N2C(=O)CC(N3CCN(C(=O)c4ccco4)CC3)C2=O)cc1 (configuration not stated),-14,-26,-2,-3
CCOC(=O)/C(C#N)=C/c1cc(C)n(-c2ccc(Br)cc2)c1C,0,-14,5,nt
SMILES,HSF1 inh,HSF1 activator,AHR act,GAA850 FXN act
CCCCCNC(=O)C1CCC(Cn2c(=S)[nH]c3ccccc3c2=O)CC1 (configuration not stated),28,85*,1,1
O=C(Nc1cc2c(oc1=O)CCCC2=O)c1ccccc1,0,11,62*,-1
O=[N+]([O-])c1ccccc1/C=C/c1ccc2ccccc2n1,52,98*,75*,4
COc1cc(S(=O)(=O)Nc2ccccc2N2CCCCC2)ccc1NC(C)=O,nt,nt,-1,-2
Cc1ccc(-c2cc(N)n(Cc3ccc(Cl)cc3)n2)cc1,11,-5,56*,2
Cc1cc(-c2nc3ccccc3s2)ccc1N,nt,nt,nt,0
O=C(CCCN1C(=O)c2ccccc2C1=O)N1CCOCC1,-7,-3,3,2
COc1cccc(NC(=O)Cn2nnc(C(=O)Nc3ccccc3)c2N)c1,0,-11,35,-2
Cc1ccc(NC(=O)c2cc(C)n(-c3cccc(C)c3)c2C)cc1,-70*,-75,-8,-6
COC(=O)c1cc2ccsc2n1Cc1nc(-c2ccc(Cl)cc2)oc1C,-79*,-83,6,1
c1ccc2c(c1)Oc1cccc3cccc-2c13,-4,nt,-2,0
